# D3 ag = qHTS of D3 Dopamine Receptor Agonist: qHTS. D(3) dopamine receptor (Homo sapiens), P35462. D3R DiscoveRx beta-arrestin cells, luminescence, 90 min. max activation, %. 410,000 tested, 0.58% active; in the data active means max activation above about 30%; further: 0% is about no effect
# Target sequence (P35462 whole entry, looked up): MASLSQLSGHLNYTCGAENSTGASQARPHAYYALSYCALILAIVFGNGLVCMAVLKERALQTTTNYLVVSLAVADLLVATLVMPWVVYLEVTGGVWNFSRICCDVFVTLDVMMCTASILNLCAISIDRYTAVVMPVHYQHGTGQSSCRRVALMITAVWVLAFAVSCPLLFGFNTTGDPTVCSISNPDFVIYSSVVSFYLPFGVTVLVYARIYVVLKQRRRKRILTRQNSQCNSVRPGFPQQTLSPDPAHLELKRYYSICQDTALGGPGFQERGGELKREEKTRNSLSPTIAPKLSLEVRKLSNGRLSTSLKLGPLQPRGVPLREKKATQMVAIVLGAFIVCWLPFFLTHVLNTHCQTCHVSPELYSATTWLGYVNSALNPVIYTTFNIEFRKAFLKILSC
#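 Agonist-mode cell screen: cells plated at 1500/well and incubated overnight at 37 °C, then exposed to library compounds for 90 min at 37 °C. Detection reagent was added for 30–60 min at room temperature, and luminescence was read.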
# DRD3 antagonist = qHTS of D3 Dopamine Receptor Antagonist: qHTS; D3R cells, DiscoveRx beta-arrestin luminescence, antagonist mode; stronger effect = lower value; max response, negative = inhibition, %; 360,000 tested, 2.5% active; D(3) dopamine receptor (Homo sapiens), P35462; in the data active means max response below about -50%; inconclusive means no clear call, values can overlap the other calls; further: on the % scale 0 is the no-effect control and ±100 the full control effect
#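 Cells plated overnight at 1500 cells/well, then exposed to library compounds with dopamine controls for 90 minutes at 37 degrees C. DiscoveRx reagent added for 30–60 minutes at room temperature; luminescence read, quantitative HTS format.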
# Giardia kill = Small Molecules that selectively kill Giardia lamblia: qHTS | Giardia lamblia trophozoite viability | activity change, % at 7.66 µM, hits read low | 340,000 tested, 0.15% active | AID 540267, 2011; in the data active means activity change below about -80%; inconclusive means between about -30% and that limit;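 further: parasites exposed to compound for two days anaerobically before the ATP read; on the % scale 0 is the no-effect control and ±100 the full control effect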
#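 Each well holds 100 Giardia trophozoites and compound. After two days (48 hrs) at 37 deg C in anaerobic conditions, ATP is quantified by luminescence.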
# B2AR arrestin = qHTS assay of beta-arrestin-biased ligands of beta2-adrenergic receptor; AID 492947, 2010; Beta-2 adrenergic receptor (Homo sapiens), P07550; Potency, µM (doses to about 46.1 µM), inactives show top-dose activation, usual class: activators; beta-arrestin recruitment to beta2AR, cell-based reporter; 330,000 tested, 0.02% active; active means well fitted activation curve with a large enough effect; inconclusive means small, poorly fitted or top-dose-only effect;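 further: potency means the concentration at half of the fitted maximal effect; 0% = DMSO controls and full agonism = EC100 isoproterenol or metaproterenol; nearly all actives have a fitted effect of over 65% in size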
# * marks the source's active call; other numbers are inactive results; ? = inconclusive; nt = no result shown; ! = not active in a repeat. Rows were chosen to be rich in hits. Some 2.8% of all compounds tested hit in one or more screens of this group.
SMILES,D3 ag,DRD3 antagonist,Giardia kill,B2AR arrestin
CCOC(=O)c1ccc(NC(=O)CC2C(=O)N(c3ccc(C)cc3)C(=O)N2C2CCCC2)cc1 (stereo not drawn),-18,nt,nt,nt
Oc1ccc(Br)cc1C1C=C(c2ccc3c(c2)OCO3)NC(c2ccc(Br)cc2)N1 (stereo not drawn),nt,nt,5,nt
COc1ccc(OCC(O)CN2CCN(c3ncccn3)CC2)cc1 (stereo not drawn),31*,?,-28,0%
Fc1cccc(Cl)c1CSc1nnc(CNc2ccccc2)o1,-6,1,12,0%
Cc1cccc(NC(=S)N/C(=N/S(=O)(=O)c2ccccc2)c2ccccc2)c1,-3,-61*!,2,0%
CCOC(=O)C1(C(F)(F)F)N=C(c2cccnc2)OC(N2CCOCC2)=N1 (stereo not drawn),-2,-59*,3,0%
O=C(CCc1ccc(O)c(O)c1)N/N=C/c1ccc2c(c1)OCO2,76*,-7,30,0%
CC(C)c1nnc(NC(=O)c2nc(S(=O)(=O)Cc3ccc(F)cc3)ncc2Cl)s1,-22,-61*,7,0%
Clc1ccc(SCCOCCN2CCc3ccccc3C2)cc1,-11,-88*,-1,0%
CCc1cccc(NC(=O)COc2cc(=O)n(CC)c3ccccc23)c1,-8,nt,nt,nt
CC12CCC=CC1C(c1cccc([N+](=O)[O-])c1)N(Cc1ccccc1)C2=O (stereo not drawn),nt,nt,-4,nt
Cn1cnc([N+](=O)[O-])c1Oc1cccc2ccccc12,-4,-6,-4,-1%
C[C@H](NC(=O)c1nc[nH]c1C(=O)NC1CCN(C(=O)OC(C)(C)C)CC1)C(=O)OCc1ccccc1,34*,74,17,4%
CCC(=O)N1CCc2cc(S(=O)(=O)NCCC(=O)Nc3ccc(C)cc3)ccc21,1,nt,nt,nt
OC(COc1ccccc1)CN1CCN(CC(O)COc2ccccc2)CC1 (stereo not drawn),-22,-30,8,0%
COC(=O)c1c(SC)nc2ccccc2c1OCc1ccc(Cl)cc1,12,nt,nt,nt
COc1cccc(NC(=O)N(CCCN2CCOCC2)C(C)c2cc3ccccc3o2)c1 (stereo not drawn),-52,-70*,4,0%
COc1ccc(CN(Cc2ccccc2)C(C)=O)cc1COc1ccc(NC(C)=O)cc1,nt,nt,-13,nt
O=C(C1CCC1)N1CCCc2cc(S(=O)(=O)Nc3ccc(F)cc3)ccc21,-6,nt,nt,nt
CCCNC(=O)COC(=O)c1ccccc1C(=O)c1ccc(Cl)c([N+](=O)[O-])c1,-21,-101*,-2,0%
COc1cccc(NC(=O)C(CCSC)NC(=O)C2CCC(C)CC2)c1 (stereo not drawn),-2,nt,nt,nt
O=C(Nc1ccc([N+](=O)[O-])cn1)C1CC1,5,16,9,-1%
O=C1CN(C(=S)Nc2ccccc2Cl)CCN1,45*,5,15,0%
O=C(CSc1n[nH]c(-c2ccccc2)n1)N1CCN(c2ccccc2F)CC1,3,nt,nt,nt
CN(Cc1ccccc1)C(=O)c1nc2ccccn2c1CNCCCOc1cccnc1,-16,-56*,0,0%
SMILES,D3 ag,DRD3 antagonist,Giardia kill,B2AR arrestin
CCN(C(=O)CCNC(=O)Cn1cnc2ccccc2c1=O)c1cc(OC)ccc1OC,0,nt,nt,nt
COc1ccc2cc(-c3cc(C(=O)OCC(=O)Nc4c(C)n(C)n(-c5ccccc5)c4=O)c4ccccc4n3)ccc2c1,2,43,-94*,-1%
Cc1nn(Cc2cccc(C(=O)NC3CCCCC3)c2)c(C)c1Cl,-1,-51*,25,0%
COc1ccc(CNC(=O)C2CCCN(S(=O)(=O)c3ccc4c(ccn4C)c3)C2)c(OC)c1 (stereo not drawn),3,nt,nt,nt
COC(=O)c1[nH]c2cccc(OC)c2c1NC(=O)CCN1CCN(c2ccccc2OC)CC1,-46,-90*,-9,-1%
Cc1ccc(C)c(S(=O)(=O)Nc2ccc(C(=O)NCC(c3ccco3)N(C)C)cc2)c1 (stereo not drawn),0,-53*,14,-1%
COc1ccc(-c2cc3ccccc3oc2=O)cc1NC(=O)c1ccc([N+](=O)[O-])o1,0,3,-94*,-1%
Fc1ccc(-c2nc(Nc3ccc(F)c(Cl)c3)nc3c2COc2ccccc2-3)cc1,6,nt,nt,nt
Cn1cc(C(=O)N/N=C/c2ccc(Br)c([N+](=O)[O-])c2)c2ccccc21,-21,-67*,5,0%
O=C(CN1CCc2ccccc2C1)NCC(=O)Nc1ccc(F)cc1,-6,2,10,3%
Cc1ccccc1-c1nc2c(=O)n(C)c(=O)nc-2n(C)n1,nt,nt,-86*,nt
c1ccc(C(O[C@H]2CCCN(CCc3ccc4c(c3)OCO4)C2)c2ccccc2)cc1,-25,nt,nt,nt
CC1CCC(C(C)C)C(OC(=O)Cn2c(-c3ccc(Br)cc3)[n+](C)c3ccccc32)C1 (stereo not drawn),-8,-67*!,4,0%
O=C(Oc1cccc(Nc2ncnc3ccccc23)c1)c1ccccc1Cl,40*,-24,10,0%
Clc1cccc(OCCN2CCOCC2)c1,4,-66*,10,0%
Cc1ccc(OC(C)C(=O)N2CCN(CCc3ccncc3)CC2)cc1C (stereo not drawn),-3,nt,nt,nt
CCC1CCCCN1CCCNC(=O)c1sc2nc(C)cc(C)c2c1-n1cccc1 (stereo not drawn),-8,nt,nt,nt
COc1ccc(NC(=O)c2oc3ccccc3c2NC(=O)COc2ccc(C(C)C)cc2)c(OC)c1,-6,nt,nt,nt
O=S(=O)(c1ccccc1C(F)(F)F)N1CCN(c2nc(-c3ccccc3)nc3ccccc23)CC1,nt,nt,5,nt
Cc1ccc(C)c(NC(=O)C(=O)NCC(c2cccnc2)N2CCN(c3ccc(F)cc3)CC2)c1 (stereo not drawn),1,nt,nt,nt
COc1ccc(CN2CCN(c3ncccn3)CC2)c(C)c1C,71*,-20,-14,0%
Cc1ccc(C(=O)CC(=O)c2cccc(F)c2)c(O)c1,-3,-62*,-2,0%
C=C1CCN(C(Cc2ccccc2)C(=O)Nc2ccc(OC)cc2)S(=O)(=O)c2ccccc21 (stereo not drawn),nt,nt,-3,nt
Clc1cccc(CNc2nnnn2-c2ccccc2)c1,-19,-52*,1,0%
Cc1ccc(C(NC(=O)C2CCN(CCCOc3ccccc3)CC2)c2ccccn2)cc1 (stereo not drawn),-12,-115*,nt,nt
SMILES,D3 ag,DRD3 antagonist,Giardia kill,B2AR arrestin
COc1ccc(C(=O)N2CCc3cc(OC)c(OC)cc3C2COc2ccccc2OC)cc1 (stereo not drawn),-5,nt,nt,nt
Cc1ccc(OCCCNCCO)c(Br)c1,-2,-60*,1,0%
CC(C)(C)NCC(O)CSc1nc(-c2ccc(C(N)=O)s2)cs1 (stereo not drawn),2,nt,nt,nt
CSc1nnc(NC(=O)c2nc(S(=O)(=O)Cc3ccccc3F)ncc2Cl)s1,-25,0,-8,0%
C[C@@H]1O[C@@H](OC[C@H]2O[C@@H](Oc3c(-c4ccc(OCCO)c(OCCO)c4)oc4cc(OCCO)cc(O)c4c3=O)[C@H](O)[C@@H](O)[C@@H]2O)[C@H](O)[C@H](O)[C@H]1O,3,nt,nt,nt
C=CCc1ccc(OCCCCNC2CCCC2)c(OC)c1,-20,-69*,2,0%
